Compounds without any hit were thinned out: in the full panel of roughly 83,000, 20% have a hit.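 Testing used 96-well plates and a 48-hour single-concentration exposure. Example: -40 means 40% of the starting cells died.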 Values without a mark were called inactive. Calls of active or inactive are those of the source. How the source made its calls: active means growth percent below 10; inactive means the rest.
Each compound was assayed on MDA-MB-468 breast (assay: NCI-60 one-dose screen, 48 h (100 = growth as untreated, 0 = no growth, -100 = all killed)). Settings: 10 µM unless noted.

| Structure (SMILES) | growth |
| --- | --- |
| Fc1cnc(NC2CC2)nc1-c1cnc2ccc(N3CCOCC3)cn12 | -29.6% (active) |
| COc1cc(-c2nc3c(c(C)nc4c3nnn4-c3ccccc3)c(=O)o2)cc(OC)c1OC | 110% |
| COc1cc(C(=O)c2cnc(-c3cccc4[nH]ccc34)[nH]2)cc(OC)c1OC | -2.51% (active) |
| COc1ccc(CN2CCC(N3CCCC3=O)c3cc(Cl)ccc32)cc1 (stereo not drawn) | 114% |
| CC(=O)N(C(C)=O)c1ccc(C)cc1 | 98.9% |
| COc1ccc(NC(=O)c2ccc3c(c2)nc(-c2cc4ccccc4[nH]c2=O)n3-c2cc(C(C)(C)C)[nH]n2)cc1 | 95% |
| COc1ccc(-c2nnc(SCC(=O)Nc3ccc(C(=O)/C=C/c4ccc(OC)c(OC)c4)cc3)o2)cc1 | 88.7% |
| COC(=O)[C@]1(C)CCC[C@]2(C)[C@H]3C[C@H]4C(C(C)C)=C[C@]3(CC[C@H]21)[C@H]1[C@@H]4[C@@H](OCCC#N)CC[C@@H]1OCCC#N | -6.32% (active) |
| COc1cccc(-c2nn(C(C)(C)C)cc2-c2ccnc(NCCCNS(=O)(=O)c3cccc4ccccc34)c2)c1 | 110% |
| Nc1ccc2c(c1)C(=O)c1cc(Cl)c(Cl)cc1-2 | 89.9% |
| N#C/C(=C\c1ccc(-c2cccc(C(F)(F)F)c2)o1)c1nc(-c2ccco2)cs1 | -37% (active) |
| CCCCCC[C@@H](O)C/C=C\CCCCCCCC(=O)OCCOC | 104% |
| O=C(C1=Cc2cc3ccccc3n2Cc2cnnn21)c1ccc(F)cc1 | 99.4% |
